# Assay outcomes from PubChem BioAssay.
# A selection: hits, their analogues and other compounds. The true share with any hit is near 5.7%.
# ATXN viability: reduces viability in counter-screen for ATXN expression inhibitors; S2 cells (HEK-293 line with an ATXN2-luciferase reporter) viability, CellTiter-Fluor protease fluorescence, 24 h; Potency, µM (highest dose often 56.7 µM), most hits filed as cytotoxic; 0.49% of 400,000 active; AID 651635; also: potency is read from the fitted curve at half-maximal effect; nearly all actives have a fitted effect of over 40% in size
# TGFb inhibitor: blocks TGF-b signaling; HepG2 CAGA-GFP TGF-b/SMAD3 reporter, GFP fluorescence, 18 h; TGF-beta stimulated, 500 pg/mL final; Potency, µM (titrated, usually from 46.1 µM), without a hit: top-dose activity, negative = inhibition, most hits filed as inhibitors; 1.2% of 410,000 active; also: potency is read from the fitted curve at half-maximal effect; % is scaled to controls: 0 for no effect and ±100 for the full control effect; nearly all actives have a fitted effect of over 65% in size
#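 Inhibition was scored as loss of TGF-beta-induced (500 pg/mL final, 18 hours, 37 degrees C) GFP in HEPG2 cells carrying a CAGA-GFP reporter, in DMEM with 1% FBS. Well GFP was summed per cell; Activity was normalised to unstimulated and stimulated DMSO wells, then concentration-response fitting.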
# IL-1B inflam inh: blocks inflammasome-driven IL-1 beta release; 4.7% of 360,000 active; activity change, % at 57.5 µM; THP-1 LPS/ATP IL-1B secretion, AlphaLISA, 16 h; active compounds read low; in the data active = activity change below about -50%; inconclusive = mostly about -30% to -49%; also: % is scaled to controls: 0 for no effect and ±100 for the full control effect
#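 THP-1 cells pretreated 1 hr with compounds (up to 57.5 uM final), then stimulated with LPS (250 ng/mL final) plus ATP (1.25 mM final); secreted IL-1B measured by AlphaLISA after 16 hr, decreased signal indicating inhibition.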
# HepG2 viability: HepG2 cytotoxicity, counter-screen for TGF-b inhibitors. HepG2 CAGA-GFP viability, ATP luminescence, 18 h. Potency, µM (highest dose often 46.1 µM), for the others: at the highest dose activity change, negative = cytotoxicity, usual class: cytotoxic. 0.76% of 410,000 active. AID 588856; also: potency is read from the fitted curve at half-maximal effect
#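 HepG2 CAGA-GFP cells (1000/well, DMEM with 1% FBS) received compound, then TGF-beta at 500 pg/mL final, and were incubated 18 hours at 37 degrees C. Viability was read by CellTiter-Glo luminescence. Media-only wells were set as complete cell-killing and DMSO as no toxicity.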
# ATXN2 expr inh: ATXN2 expression inhibition; HEK-293 ATXN2-luciferase reporter, luminescence, 24 h; 0.72% of 360,000 active; Potency, µM (titrated, usually from 57 µM), for the others: at the top dose activity change, negative = inhibition, actives largely listed as inhibitors; AID 1745845; also: potency is read from the fitted curve at half-maximal effect; % is scaled to controls: 0 for no effect and ±100 for the full control effect; nearly all actives have a fitted effect of over 55% in size
#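 ATXN2-luciferase reporter cells (luciferase flanked by upstream and downstream ATXN2 gene portions) were treated 24 h at 37 °C with compounds at up to 57 uM. SteadyGlo luminescence gave expression; GF-AFC fluorescence gave viability.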
# * marks the source's active call; other numbers are inactive results; i = inactive; ? = inconclusive; / = not tested or not shown; [ ] = dose if it differs, or a comment. Unless noted, calls follow the shape of the dose curve; as a rule, active = well fitted curve in the direction sought with a large enough effect; inconclusive = small, poorly fitted or top-dose-only effect, or another doubt; inactive = no such curve, though single readings can be large; an effect the other way counts as inactive or inconclusive.
SMILES,ATXN viability,TGFb inhibitor,IL-1B inflam inh,HepG2 viability,ATXN2 expr inh
COc1ccc2c(=O)cc(-c3ccncc3)oc2c1OC,i,?,-96*,-26%,-25%
O=C1c2ccccc2-c2onc3c(N4CCN(CCO)CC4)cc(N4CCN(C(=O)c5ccco5)CC4)c1c23,/,13µM*,?,18µM*,?
O=C(Nc1ccncc1)C1CCN(S(=O)(=O)c2ccc(Cl)cc2)CC1,i,5%,12,-7%,-14%
CCN(CC)CCCNc1ncnc2ccccc12,i,10%,22,5%,6%
COc1ccccc1CNC(=O)c1ccc(Cn2c(SCc3ccccc3)nc3cccnc32)cc1,i,0%,/,-12%,-32%
CCC(Sc1nncn2c1cc1occc12)C(=O)Nc1ccc(C)c(Cl)c1 (stereo unspecified),/,?,/,-46%,/
O=C(c1ccc(F)cc1)c1cc2ccc(O)cc2oc1=O,?,-11%,-12,-52%,-24%
OCC1(CCOc2ccccc2)CCN(Cc2ccccc2OC(F)F)CC1,i,-1%,-79*,-22%,-17%
COc1cc(/C=C(/C#N)c2nc3ccccc3[nH]2)ccc1OC(=O)c1ccco1,i,132%,-62*,-36%,56%
CCc1ccc(C(=O)c2cn(CC(=O)Nc3ccc4c(c3)OCCO4)c3ccc(CC)cc3c2=O)cc1,i,-1%,/,-1%,14%
Cn1nnnc1N=N/C(=N/Nc1ccccc1)c1ccccc1,8.9µM*,-8%,5,-36%,2.5µM*
CCOC(=O)C(=Cc1c[nH]c2ccc(S(=O)(=O)N(C)C)cc12)C(=O)OCC,?,?,-101*,-15%,?
CCOc1cc(Br)cc(/C=C2\SC(=Nc3ccccc3)NC2=O)c1O,?,10µM*,-20,-82%,/
Cc1ccc(CSc2nc3ccc(NC(=O)COc4ccccc4)cc3s2)cc1,?,-1%,/,3%,2%
Cc1ccc(N2CC(C(=O)OCC(=O)c3ccc([N+](=O)[O-])cc3)CC2=O)cc1 (stereo unspecified),i,-26%,-74*,-16%,1%
COc1ccc(/C=C2\SC(=S)N(CCC(=O)NC3C=CS(=O)(=O)C3)C2=O)cc1 (stereo unspecified),i,-5%,?,1%,-14%
CCC1CCCCN1CCCNC(=O)c1ccc2c(c1)N(Cc1ccccc1F)C(=O)c1ccccc1S2(=O)=O (stereo unspecified),i,11µM*,/,-64%,?
O=C(CCn1c(=O)oc2ccccc21)N1CCN(C(c2ccccc2)c2ccccc2)CC1,i,-24%,-65*,-1%,2%
COc1cc(C2SCC(=O)N2c2nnc(C34CC5CC(CC(C5)C3)C4)s2)cc(OC)c1OC (stereo unspecified),i,2%,-55*,0%,-9%
Cc1ccc2c(c1)C(=O)C(=O)N2CC(=O)OC(C)C,i,2%,13,8%,2%
NNC(=O)CNC(c1ccccc1)c1cc(Br)ccc1NC(=O)c1ccc(Br)cc1 (stereo unspecified),i,-17%,-63*,-29%,-26%
CCCn1cnc2c(SCc3ccccc3)nc(N)nc21,i,5%,-21,-4%,24%
CCOC(=O)c1ccc(OCC2c3cc(OC)c(OC)cc3CCN2C(=O)Cc2ccc(OC)c(OC)c2)cc1 (stereo unspecified),i,4%,/,-12%,-3%
NC(=O)c1nsc(C(=O)N(c2ccc(Cl)cc2)C(C(=O)NCC2CCCO2)c2cccs2)c1N (stereo unspecified),?,2%,-83*,-14%,5%[11.3 µM]
O=C(N/N=C/c1ccco1)c1cc(-c2ccc3ccccc3c2)n[nH]1,?,?,-67*,-91%,?
SMILES,ATXN viability,TGFb inhibitor,IL-1B inflam inh,HepG2 viability,ATXN2 expr inh
COc1cccc(NC(=O)CSc2nc(=O)[nH]c3c2CCCC3)c1,/,-6%,/,-20%,/
CCOc1ccc(CNCc2c(C(=O)O)c(C)n(Cc3ccc(F)cc3Cl)c2C)cc1,?,0%,/,-32%,-6%
CCn1c(C)nnc1SCC(=O)Nc1cccc(Cl)c1,i,-11%,30,-2%,1%
COc1ccc(Cn2c(C(=O)O)c(CNCc3ccco3)c3ccc(C)cc32)cc1,7.9µM*,42%,/,-24%,-13%
COc1ccc(S(=O)(=O)N2CCCCC2)cc1NC(=O)CN(Cc1ccco1)Cc1ccco1,i,?,-51*,5%,-24%
COc1cc(O)c(C(CCN2CCCC(C)C2)c2ccc(N(C)C)cc2)c(OC)c1 (stereo unspecified),?,-1%,-55*,-33%,3%
COC(=O)C(Cc1ccccc1)NC(=O)c1cc(S(=O)(=O)N(C)C)ccc1Cl (stereo unspecified),i,?,-75*,-28%,25%
CCc1ccc(CNC(=O)c2cc(=O)[nH]c3ccc(S(=O)(=O)N4CCCCC4)cc23)cc1,/,-1%,/,1%,/
CC(C)CN=C(NS(=O)(=O)c1ccccc1)C(Cl)(Cl)Cl,?,?,-12,11µM*,?
COc1ccc(CCN(C)C(=O)COc2ccc(C(=O)c3ccccc3)cc2)cc1OC,i,-9%,-1,-8%,-3%
COCc1nnc(NC(=O)CCS(=O)(=O)c2ccccc2)s1,i,?,-97*,0%,28%
Cn1c(-c2ccccc2)c(C=O)c2ccccc21,i,-7%,-2,-33%,11%
CC(C)C[C@@H](CN=[N+]=[N-])N1CCN(CCc2ccccc2)CCC1=O,/,8%,/,0%,/
O=C(Nc1cccc(C(F)(F)F)c1)c1cccnc1NCCc1ccccc1,?,?,-67*,-102%,-23%
O=C(NCc1ccco1)c1c(F)c(F)c(F)c(C(=O)NCc2ccco2)c1F,i,-22%,-131*,-13%,-23%
CCOC(=O)c1cnc2c(C)c(Cl)ccc2c1N1CCN(CC)CC1,i,23%,-82*,-21%,-14%
COc1cc(-c2noc(C)c2C#Cc2ccsc2)cc(OC)c1OC,i,11µM*,72,-20%,0%
Nc1cc(Nc2ccc(Br)cc2)nc(N)n1,i,-6%,-71*,2%,9%
COc1ccc(NC(=O)c2cc3ccccc3cc2O)cc1,/,?,-99*,-71%,77%
CN1CCN(c2nnc(-c3cccs3)c3ccccc23)CC1,?,-13%,-54*,-3%,-1%
CC1CCN(S(=O)(=O)c2ccc(Cl)cc2)CC1,i,-2%,-13,0%,-1%
